# Target: Fibroblast growth factor 10 (Homo sapiens) (UniProt O15520)
# Assay: compounds binding fibroblast growth factor 10 – biochemical, small-molecule microarray, 635 nm fluorescence, primary screen (AID 1102)
# Conditions: FGF10 binding, fluorescence 635 nm, higher = more signal
# Sequence of Fibroblast growth factor 10 (Homo sapiens) (O15520 whole entry, looked up): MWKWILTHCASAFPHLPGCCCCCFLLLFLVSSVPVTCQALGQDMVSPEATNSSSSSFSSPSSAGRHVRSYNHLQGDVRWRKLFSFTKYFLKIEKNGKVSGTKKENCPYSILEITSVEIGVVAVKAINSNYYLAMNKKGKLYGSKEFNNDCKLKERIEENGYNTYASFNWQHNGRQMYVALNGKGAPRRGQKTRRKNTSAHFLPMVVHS
row,Compound,composite z-score
1,CC(C)CN1C(=O)[C@@]2(c3ccc([N+](=O)[O-])cc3)CC(=O)N(CC34CC5CC(CC(C5)C3)C4)[C@@H]2c2ccc(CO)cc21,-1.02
2,C=C(CCCC)/C(=C/C[C@@H](OC(C)=O)c1ccc(CO)o1)c1cc(C(=O)OC)ccc1OC,1.19
3,COC(=O)C1(Cc2ccccc2)C=C2C(=C(C(C)C)C(=O)C2C)CN1 (configuration not stated),-0.713
4,COc1ccc([Si](C)(C)[C@@H]2[C@@H](CCO)O[C@]3(C(=O)N(Cc4cccc(N5C(=O)c6cccc7cccc5c67)c4)c4ccccc43)[C@H]2C)cc1,0.454
5,C=CCC(OC(C)=O)[C@@H]1[C@@H](N(Cc2cc3ccccc3o2)C(=O)Cc2ccc(F)cc2)c2cc(OCCCO)ccc2N1C(=O)c1ccc2ccccc2n1 (some centres not stated),-0.0436
6,C=CCOC(=O)[C@@H]1[C@H]2C(=O)O[C@H](c3ccccc3)[C@H](c3ccccc3)N2[C@H](c2ccc(OCCOC(=O)[C@H]3C[C@H]4C(=O)N[C@@H](CCCC[N+](C)(C)C)C(=O)N4[C@H]3c3ccc(O)cc3)cc2)[C@@]12C(=O)Nc1ccc(I)cc12,1.46
7,[N-]=[N+]=Nc1ccccc1[C@@H]1OC(c2ccc(OCCCO)cc2)=N[C@]1(CCS(=O)(=O)c1ccccc1)C(=O)NCCN1CCOCC1,0.832

# Test system: glycogen synthase kinase-3 (GSK3A per assay name; protocol says GSK3B)
# Assay: compounds binding glycogen synthase kinase-3 – biochemical, small-molecule microarray, 635 nm fluorescence, GSK3A, primary screen (AID 1103); also: the record names both GSK3A and GSK3B
# Conditions: fluorescence 635 nm, higher = more signal
row,Compound,composite z-score
1,CC(C)(C)OC(=O)CC[C@]1(C(=O)NCCN2CCOCC2)N=C(c2ccc(OCCCO)cc2)O[C@H]1c1ccccc1,-1.04
2,C=CC[C@@]12N=C(c3ccc(OCCCO)cc3)O[C@@H]1c1ccccc1N(CCS(=O)(=O)c1ccccc1)C2=O,1.28
3,CCOC(=O)C[C@H]1[C@H](OC(=O)c2ccccc2-c2ccccc2)[C@@H](NC(=O)CC(C)C)c2cc(OCCCO)ccc2N1C(=O)c1ccc2ccccc2n1,0.561
4,COc1ccc(C(O)C2C=CC3C(=O)N(c4ccccc4)C(=O)C3N2Nc2ccccc2)cc1OCc1ccccc1 (configuration not stated),1.29
5,NCCCCCNC(=O)[C@@H]1C[C@@H]2C(=O)N[C@@H](CCCCN)C(=O)N2[C@@H]1c1cccc(OCCO)c1,0.642
6,CCCCC(CC)C(O)C1C=CC2C(=O)N(c3ccccc3)C(=O)C2N1Nc1ccc([N+](=O)[O-])cc1 (configuration not stated),1.34
7,CC(C)(C)OC(=O)CC[C@]1(C(=O)O)N=C(c2ccc(OCCCO)cc2)O[C@H]1c1ccccc1CN=[N+]=[N-],-0.138
8,C=C(/C(=C/C[C@@H](OC(=O)c1ccncc1)c1ccccc1OCCO)c1cc(C(=O)OC)ccc1OC)C(C)C,0.759
9,O=C1O[C@@H](c2ccccc2)[C@@H](c2ccccc2)N2[C@@H](c3ccccc3OCCO)[C@]3(C(=O)Nc4ccccc43)[C@@H](C(=O)NC[C@H](O)c3ccccc3)[C@H]12,0.342
10,COCCOC(=O)N1C(=O)[C@@]2(c3cc(C#CC4(O)CCCCCC4)ccc31)[C@H](c1ccccc1OCCO)N1[C@H](c3ccccc3)[C@H](c3ccccc3)OC(=O)[C@H]1[C@@H]2C(N)=O,1.28
11,O=c1cccc(-c2cccc(Cl)c2)o1,0.415
12,COCCOC(=O)N1C(=O)[C@@]2(c3cc(C#CC4=CCCCC4)ccc31)[C@H](C(=O)N1CCN(c3ncccn3)CC1)[C@H]1C(=O)O[C@H](c3ccccc3)[C@H](c3ccccc3)N1[C@@H]2c1ccc(O)cc1,1.27
13,COCC(=C=CC[C@H](O)c1ccc(OCCO)cc1)C[C@H](O)COCc1ccccc1,0.351
14,C=C[C@@H](COC(C)=O)NS(=O)(=O)c1ccc(Br)cc1,0.444
15,O=C1C2C=CC(C(O)c3cc(C(F)(F)F)cc(C(F)(F)F)c3)N(Nc3ccc([N+](=O)[O-])cc3)C2C(=O)N1c1ccccc1 (configuration not stated),1.34
16,CC(=O)NCCCC[C@@H]1NC(=O)[C@@H]2C[C@H](C(=O)O)[C@H](c3ccc(O)cc3)N2C1=O,-1.18
17,COCCOC(=O)N1C(=O)[C@@]2(c3cc(C#CC4=CCCCC4)ccc31)[C@H](c1ccc(O)cc1)N1[C@H](c3ccccc3)[C@H](c3ccccc3)OC(=O)[C@H]1[C@@H]2C(=O)Nc1nc2ccccc2s1,1.24
18,CC(C)CNC(=O)[C@@H]1c2ccccc2C(=O)N(Cc2cc(F)cc(C(F)(F)F)c2)[C@H]1c1ccc(CO)cc1,0.13
19,C=C(C(=O)CC[C@H](OC(C)=O)c1cccc(OCCO)c1)C(C)C,-1.24
20,O=C1O[C@@H](c2ccccc2)[C@@H](c2ccccc2)N2[C@@H](c3ccc(O)cc3)[C@]3(C(=O)Nc4ccc(C#CCCO)cc43)[C@@H](C(=O)NC[C@H](O)c3ccccc3)[C@H]12,-0.375

# — PubChem BioAssay
